Test results: PubChem BioAssay (NCI)
The panel holds about 79,000 compounds, 15% with a hit somewhere; the sample as a whole holds those more often. Calls of active or inactive are those of the source. No stated cut-off is given here; in the data, active means growth inhibition above about 70%; inactive means the rest.

Legend:
[1] = NCI Yeast Anticancer Drug Screen. Data for the rad50 strain (AID 155);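 further: 0% = growth of vehicle-only cultures of the same strain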; settings: S. cerevisiae rad50 strain growth inhibition; at 50.0 µM; active compounds read high
Outline: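 Cells are treated with compound, grown, and their growth is then scored against vehicle-only cultures of the same repair-deficient yeast strain.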

[2] = NCI Yeast Anticancer Drug Screen. Data for the mec2-1 strain (AID 157); settings: S. cerevisiae mec2-1 strain, at 50.0 µM, active compounds read high
Outline: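 Test agents were screened against the mec2-1 yeast strain, with defined DNA repair or cell cycle alteration. Growth was scored as inhibition against vehicle-only controls.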

[3] = NCI Yeast Anticancer Drug Screen. Data for the sgs1 mgt1 strain (AID 161);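 further: 0% = growth of cultures given vehicle only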; settings: S. cerevisiae sgs1 mgt1 strain, at 50.0 µM, active compounds read high
Outline: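 Inhibition of yeast growth, normalised to vehicle-treated controls, is reported for a strain bearing genetic alterations in DNA damage repair.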

[4] = NCI Yeast Anticancer Drug Screen. Data for the cln2 rad14 strain (AID 165);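 further: 0% = growth equal to vehicle treated cultures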; settings: S. cerevisiae cln2 rad14 strain, at 50.0 µM, active compounds read high
Outline: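 Growth of compound-exposed yeast (cln2 rad14 genotype) measured and expressed as inhibition relative to vehicle.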

[5] = NCI Yeast Anticancer Drug Screen. Data for the bub3 strain (AID 167); settings: S. cerevisiae bub3 mutant strain, at 50.0 µM, active compounds read high
Outline: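 Part of a panel of yeast mutants defective in DNA damage repair or cell cycle regulation. Each strain is grown with compound, and inhibition is calculated relative to solvent-treated cultures.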

[6] = NCI Yeast Anticancer Drug Screen. Data for the mlh1 rad18 strain (AID 175); settings: S. cerevisiae mlh1 rad18 strain growth inhibition; at 50.0 µM; active compounds read high
Outline: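 In this whole-cell yeast screen, a strain with altered DNA damage repair is challenged with compound, and its growth is measured against matched vehicle-treated controls.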

Measured: growth inhibition

Cc1ccc(S(=O)(=O)C(CCC(=O)c2ccccc2)(CCC(=O)c2ccccc2)[N+](=O)[O-])cc1
inactive: [1] -9.05% | [2] -9.45% | [3] -10% | [4] -26% | [5] -1.5% | [6] 0%

CN(C)CCCNc1nc(Cl)nc2nc(-c3ccccc3)c(-c3ccccc3)nc12
inactive: [1] 50.2% | [2] 31% | [3] 60.5% | [4] 36% | [5] 28.9% | [6] 61.2%

CCCC(=O)/C=C\c1ccccc1
inactive: [1] 21.6% | [2] -3.7% | [3] 6.55% | [4] -61.9% | [5] 3.2% | [6] -10.7%

CCC(C)(O)C#CC(C)(O)CC (stereo unspecified)
inactive: [1] -0.1% | [2] -0.95% | [3] 11.8% | [4] -63% | [5] 9.8% | [6] -40.8%

O=C(Nc1nc(=S)[nH][nH]1)C(=O)C(c1cnc2ccc([N+](=O)[O-])cc2n1)[N+](=O)[O-] (stereo unspecified)
inactive: [1] -4.5% | [2] -26% | [3] -14.3% | [4] 7.9% | [5] -0.6% | [6] 3.2%

O=c1/c(=C\C=C\c2ccccc2)sc2n1CCN=2
inactive: [1] -15.7% | [2] -40.6% | [3] -11.3% | [4] -10.8% | [5] -22.2% | [6] -13.5%

O=[N+]([O-])c1ccc(C[N+]2(CCC[N+]3(Cc4ccc([N+](=O)[O-])cc4)CCCC3)CCCC2)cc1
inactive: [1] -1.6% | [2] -18.2% | [3] -2.1% | [4] 10.7% | [5] 8.75% | [6] 2.3%

CCCCCCCCCCCCCCCCCCOc1c(Cl)c(Cl)c(Cl)c(Cl)c1Cl
inactive: [1] 15.1% | [2] -1.55% | [3] -8.25% | [4] -25.9% | [5] -7.4% | [6] -8.1%

NC(=S)c1cc[n+]([O-])cc1
inactive: [1] 8.65% | [2] 2.55% | [3] 5.4% | [4] -11.2% | [5] -7.2% | [6] -3.8%

NNC(=O)c1ccc[n+](CCc2ccccc2)c1
inactive: [1] -1.25% | [2] -8.55% | [3] -34% | [4] -34% | [5] -30.4% | [6] -5.5%

CCN(CC)CN1C(=O)C(=O)c2ccccc21
inactive: [1] 6.8% | [2] -25.4% | [3] 2.6% | [4] 24.4% | [5] 12.8% | [6] 10.3%

CC1=CC(=O)C(=O)C2=C1OC1(C2)C(C)CCC2C3(C)CCC(O)C(C)(C)C3CCC21C (stereo unspecified)
active: [1] 86.5% | [2] 89.8% | [3] 89.1% | [4] 88.2% | [5] 86.3% | [6] 87.2%

Cc1cccc(C(=O)O)c1N
inactive: [1] 9.7% | [2] -5.25% | [3] -10.6% | [4] 9.95% | [5] -33.6% | [6] 13.4%

O=C(NCc1cccc2ccccc12)Nc1ccccc1Cl
inactive: [1] 4.9% | [2] 36.1% | [3] 10.3% | [4] -6.55% | [5] 27% | [6] 30%

C=C(Br)C[N+](CC)(CC)CC
inactive: [1] -14.3% | [2] -3.3% | [3] -9.4% | [4] 15.8% | [5] -8.85% | [6] -9.25%

CN1C(=O)n2c(nc3ccccc32)C(N2CCOCC2)(N2CCOCC2)C1=O
inactive: [1] 44% | [2] 56.4% | [3] 62.9% | [4] 29.9% | [5] 31.4% | [6] 45.8%

COc1ccc(CCN2C(=O)C(=O)N(C(C)C)C2=O)cc1OC
inactive: [1] 7.9% | [2] 1.6% | [3] 13% | [4] 16.4% | [5] 4.85% | [6] 14.7%

O=C1Nc2cc(F)ccc2C1=O
inactive: [1] 15.5% | [2] 15.1% | [3] 7.95% | [4] 10.7% | [5] 19.6% | [6] 19.4%

CCCCCCCC(=O)NS(=O)(=O)c1ccccc1
inactive: [1] 31.7% | [2] 20.7% | [3] 27.8% | [4] 52.2% | [5] 37.2% | [6] 39.8%

Cc1cccc(NC(=O)COc2c(C)cc(Cl)cc2Cl)c1
inactive: [1] 23.8% | [2] 15.5% | [3] 38.2% | [4] 0.45% | [5] 38% | [6] 14.8%

CC(=O)Oc1c(C)c2c(O)c3c1C1=C(OCOC1=C(C)C3=O)/C(C)=C\C(C)(O)C(O)C(C)C(O)C1C(=O)OC(C(C)C1O)C(C)(O)/C=C/C=C(C)C(=O)N2 (stereo unspecified)
inactive: [1] 16.2% | [2] 3.65% | [3] -10.4% | [4] 8.95% | [5] 9.7% | [6] 5.5%

C[C@H](C(O)CC(=O)C(C)(C)O)[C@H]1CC[C@@]2(C)[C@@H]3CC[C@H]4C(C)(C)[C@@H](OC5OC(COC6OC(CO)C(O)C(O)C6O)C(O)C(O)C5O)CC[C@]4(C)C3=CC[C@]12C (stereo partly specified)
inactive: [1] -12.7% | [2] -19.3% | [3] -20.2% | [4] -0.05% | [5] -23.4% | [6] -75.8%

CC(C)(C)OC(=O)N(CCCCNC(=O)c1ccccc1)CCCNC(=O)c1ccccc1
inactive: [1] 13.4% | [2] -8.5% | [3] -30% | [4] -26.5% | [5] -36.5% | [6] -64%

COCCn1nc(-c2ccc(Cl)cc2)c(-c2ccc(Cl)cc2)c(C(C)=O)c1=O
inactive: [1] 12.2% | [2] -5.15% | [3] 0.9% | [4] 9.05% | [5] -1.7% | [6] -7.85%

CC(=O)OCCCC(=O)Nc1cc([N+](=O)[O-])ccc1OCc1ccccc1
inactive: [1] 12.4% | [2] -3.35% | [3] 3.45% | [4] -6.35% | [5] 5.7% | [6] 8.45%

CC1=NN(C(=O)CC(=O)Nc2ccc(C(=O)O)cc2)C(=O)C1N=Nc1ccc(S(N)(=O)=O)cc1 (stereo unspecified)
inactive: [1] -4.7% | [2] -15.8% | [3] -1.5% | [4] -24.3% | [5] 0.55% | [6] -5.95%

O=C(OCc1ccccc1)C1(O)CCCCC1
inactive: [1] -5.6% | [2] -16.2% | [3] -6.25% | [4] -2.7% | [5] -5% | [6] -7.4%

CCNC(=S)N/N=C/c1cc(OC)ccc1O
inactive: [1] -11.7% | [2] 23.4% | [3] 0.2% | [4] 11% | [5] 23.1% | [6] -13.9%

NC(=O)COc1ncc(Cl)cc1Cl
inactive: [1] 4.05% | [2] -6.45% | [3] 3.15% | [4] -19.4% | [5] 4.4% | [6] 3.35%

CCOC(=O)c1cnc2cc(C)cc(C)c2c1Nc1ccc2c(c1)OCO2
inactive: [1] -8.15% | [2] -4.65% | [3] -12.3% | [4] -36% | [5] 5.45% | [6] -2.9%

CN(C)CCCNC(=O)N/N=C/c1ccc(O)cc1
inactive: [1] -10.2% | [2] -25.1% | [3] 7% | [4] 17.8% | [5] 1.65% | [6] -25.2%

CC1(c2nc3ccccc3[nH]2)CCC(C(=O)O)C(C)(C)O1 (stereo unspecified)
inactive: [1] 1.75% | [2] -11.2% | [3] -18.4% | [4] 15.6% | [5] -19.6% | [6] -32.9%

Cn1c(N)c(C(=O)/C=C/c2ccccc2)c(=O)n(C)c1=O
inactive: [1] 11.4% | [2] -17.5% | [3] 17.9% | [4] 17.1% | [5] -3.85% | [6] 5.8%

COc1cccc(/C=C\C#N)c1
inactive: [1] -23.1% | [2] -1.3% | [3] -45% | [4] -7.05% | [5] -26.9% | [6] -22.1%

C[Si](C)(C)c1ccc(C(N)=O)cc1
inactive: [1] 14.4% | [2] 16.4% | [3] 3.3% | [4] 8.3% | [5] 8.65% | [6] 8.7%

COc1ccc(C(NCCn2cnc3c2c(=O)n(C)c(=O)n3C)c2ccccc2)cc1 (stereo unspecified)
inactive: [1] 19.4% | [2] 4.05% | [3] 11.2% | [4] -33.6% | [5] -4.5% | [6] 18.8%

O=C(COc1ccc(Cl)cc1Cl)Nc1ccc2ccccc2c1S(=O)(=O)O
inactive: [1] 6.45% | [2] 2.2% | [3] 12.5% | [4] -5.95% | [5] 8.4% | [6] 3.6%

Nc1nc(O)c(N)c(=O)[nH]1
inactive: [1] -18.2% | [2] -16.9% | [3] -15.8% | [4] -17.8% | [5] -4.05% | [6] -20.9%

CCCCCCCCCCCCCCCC(=O)Nc1ccc(C(=O)C[n+]2ccc3c(NC(=O)CCC(=O)OC)cccc3c2)cc1
inactive: [1] 3.4% | [2] -12.2% | [3] 3% | [4] -0.95% | [5] 8.55% | [6] -10.6%

N#C/C(=N/Nc1ccccc1)c1ccccc1
inactive: [1] 6.5% | [2] 9.1% | [3] -12.1% | [4] -11.2% | [5] 1.85% | [6] -7.95%

O=C(C[n+]1ccccc1)N/N=C(\Cc1nc2ccc([N+](=O)[O-])cc2[nH]c1=O)C(=O)Nc1cc(Cl)c(Cl)cc1Cl
inactive: [1] 24.2% | [2] 10.1% | [3] 2.5% | [4] -27.8% | [5] 16.9% | [6] 9.35%
